Data on 9 compounds can be found in PubChem BioAssay (Tox21).

Records with an inconclusive call do not appear. The source made the active and inactive calls. Unless noted, calls follow the shape of the dose curve; as a rule, active = well fitted curve in the direction sought with a large enough effect in the repeat runs; inconclusive = weak or mixed curves; inactive = no such curve, though single readings can be large; an effect the other way counts as inactive or inconclusive.

The nature of assay [1]: A CellTox Green Cytotoxicity Assay to monitor cytotoxicity in HepG2 cells - 8 hour (AID 1224890). Also: nearly all actives have a fitted effect of over 45% in size. The method in brief:
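HepG2 cells were seeded together with the CellTox Green dye at 600 cells/well, left 5 h at 37 C/5% CO2, then given compounds in DMSO. Fluorescence from dye bound to dead-cell DNA was read repeatedly over 40 h of treatment at 37 C.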

The nature of assay [2]: qHTS assay to identify small molecule antagonists of the estrogen receptor alpha (ER-alpha) signaling pathway using the BG1 cell line in the presence of 0.1 nM 17-beta-estradiol - cell viability counter screen (AID 1259241). Also: nearly all actives have a fitted effect of over 40% in size. Summed up: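 Viability in VM7Luc4E2 cells after 22 hr compound exposure under 0.1 nM 17beta-estradiol stimulation, by CellTiter-Fluor.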
In general terms: Quantitative high-throughput screening tests each substance at several concentrations.

Assay [3] is described as follows: qHTS assay to identify small molecule HDAC inhibitors (AID 1259364). Also: nearly all actives have a fitted effect of over 45% in size. Also: potency is read from the fitted curve at half-maximal effect. The method in brief: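 Wild-type HCT-116 cells were plated overnight, exposed to compounds for 2 h at 37 °C, then given HDAC-Glo class I/II luminogenic reagent for 30 min at room temperature before luminescence was read.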
Assay [4] in a line: qHTS assay to identify small molecule HDAC inhibitors - cell viability counter screen (AID 1259365). Also: series mostly up to about 92 µM; nearly all actives have a fitted effect of over 50% in size. The method in brief:
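Cytotoxicity was gauged in wild-type HCT-116 cells after a brief 2hr treatment with DMSO-dissolved compounds at 37C and 5% CO2, using CellTiter-Glo luminescence developed for 30min at room temperature.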

Assay [5] in a line: qHTS assay to identify small molecule agonists of the sonic hedgehog signaling (Shh) pathway - cell viability counter screen (AID 1259366). Also: nearly all actives have a fitted effect of over 50% in size. Also: potency is read from the fitted curve at half-maximal effect. Summed up:
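Stable Gli1-Luc NIH/3T3 clone, 2,000 cells/well. Compound exposure 24hr at 37C. Read-out: CellTiter-Fluor fluorescence.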

Assay [6] in a line: qHTS assay to identify small molecule antagonists of the sonic hedgehog signaling (Shh) pathway - cell viability counter screen (AID 1259367). Also: nearly all actives have a fitted effect of over 55% in size. Summed up: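 NIH/3T3-derived Gli1-Luc reporter cells (2,000 per well) rested 4 hr at 37 C, then received DMSO compounds plus conditioned medium. After 23 hr of treatment, CellTiter-Fluor was added for 1 hr at 37C and fluorescence read.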

Assay [7] can be described thus: qHTS assay to identify small molecule agonists of the sonic hedgehog signaling (Shh) pathway (AID 1259368; calls by dose curve; also: series mostly up to about 92 µM; nearly all actives have a fitted effect of over 15% in size). Summed up:
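NIH/3T3-derived 3T3Gli1-Luc cells carrying a stably integrated Gli1 response element–firefly luciferase reporter were plated, left 4 hr at 37 C, then given compounds in DMSO for 24 hr. Luminescence was read 30 min after adding luciferase reagent.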

A short description of assay [8]: qHTS assay to identify small molecule antagonists of the sonic hedgehog signaling (Shh) pathway (AID 1259369; calls by dose curve; also: nearly all actives have a fitted effect of over 45% in size). The method in brief: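 NIH/3T3-derived 3T3Gli1-Luc cells with stably integrated Gli1-Luc reporter were preincubated 4hr at 37 C, then given compounds in DMSO plus Shh conditioned medium and incubated 24hr. Firefly luciferase luminescence read after 30min reagent at room temperature.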

Assay [9] can be described thus: qHTS assay to identify small molecule agonists of the androgen receptor (AR) signaling pathway in the presence of an antagonist - cell viability counter screen (AID 1259379). Also: nearly all actives have a fitted effect of over 25% in size. Also: potency is read from the fitted curve at half-maximal effect. Summed up:
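MDA-kb2 human breast carcinoma cells (stable MMTV-luciferase, AR/GR responsive) were seeded 3,000 cells/well, pre-incubated 5 hr at 37C without CO2, then given 3.0uM nilutamide and compounds at 15 concentrations for 16 hr. Viability was read by CellTiter-Fluor fluorescence.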

A short description of assay [10]: qHTS assay to identify small molecule agonists of the estrogen receptor beta (ER-beta) signaling pathway - cell viability counter screen (AID 1259380). Also: nearly all actives have a fitted effect of over 30% in size. Also: potency is read from the fitted curve at half-maximal effect. The method in brief: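 ER-beta-UAS-bla HEK293T cells in medium with 2% charcoal-stripped FBS were preincubated 6 hr at 37C, dosed with compound in DMSO for 16 hr, then after the bla read, CellTiter-Glo was added for 30 min at room temperature; luminescence recorded.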

A short description of assay [11]: qHTS assay to identify small molecule antagonists of the estrogen receptor beta (ER-beta) signaling pathway - cell viability counter screen (AID 1259382). Also: nearly all actives have a fitted effect of over 55% in size. Also: potency is read from the fitted curve at half-maximal effect. The method in brief: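 ER-beta-UAS-bla HEK293T cells (2,000/well, 2% charcoal-stripped FBS) were pre-incubated 6 hr at 37C, then given compound plus 1nM final 17-beta-estradiol for 16 hr. Viability was read in the same wells by CellTiter-Glo luminescence after 30 min at room temperature.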

Assay [12] in a line: qHTS assay to identify small molecule antagonists of the androgen receptor (AR) signaling pathway using the MDA cell line in the presence of 0.5 nM R1881 - cell viability counter screen (AID 1259242). Also: nearly all actives have a fitted effect of over 45% in size. Summed up:
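MDA-kb2 cells (human breast carcinoma, stably carrying MMTV-luciferase reporter) were exposed to compounds with 0.5 nM R1881 (final) for 16 hr at 37C, 0% CO2; viability then read as live-cell protease fluorescence (CellTiter-Fluor, 30 min) in the same wells.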

For assay [13], the target named is Estrogen receptor (Homo sapiens) (UniProt P03372). Description: qHTS assay to identify small molecule antagonists of the estrogen receptor alpha (ER-alpha) signaling pathway using the BG1 cell line in the presence of 0.1 nM 17-beta-estradiol (AID 1259244). Also: nearly all actives have a fitted effect of over 50% in size. The method in brief: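 VM7Luc4E2 cells (endogenous full-length ER-alpha, stable 4xERE-luciferase) were grown 5 days in phenol red-free medium with charcoal-stripped FBS, then exposed 22 h at 37C to compounds plus 0.1 nM (final) 17beta-estradiol; ONE-Glo luminescence read-out.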
Chain of Estrogen receptor (Homo sapiens) (P03372 whole entry, looked up): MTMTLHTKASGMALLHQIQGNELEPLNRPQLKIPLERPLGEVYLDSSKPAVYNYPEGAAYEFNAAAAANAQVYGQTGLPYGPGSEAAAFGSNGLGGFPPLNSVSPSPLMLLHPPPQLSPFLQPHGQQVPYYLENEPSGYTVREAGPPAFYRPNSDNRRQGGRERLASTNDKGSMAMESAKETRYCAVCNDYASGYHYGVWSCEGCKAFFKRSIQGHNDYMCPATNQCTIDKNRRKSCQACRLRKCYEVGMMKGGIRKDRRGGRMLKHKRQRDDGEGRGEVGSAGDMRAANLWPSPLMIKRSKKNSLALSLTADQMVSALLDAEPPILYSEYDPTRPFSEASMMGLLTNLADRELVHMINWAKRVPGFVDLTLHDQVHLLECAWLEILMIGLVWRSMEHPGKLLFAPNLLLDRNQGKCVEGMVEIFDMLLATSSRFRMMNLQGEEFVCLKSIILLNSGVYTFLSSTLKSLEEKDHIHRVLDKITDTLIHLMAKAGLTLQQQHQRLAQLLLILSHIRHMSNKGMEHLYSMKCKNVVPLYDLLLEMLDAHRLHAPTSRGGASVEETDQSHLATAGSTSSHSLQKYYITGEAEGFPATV

Assay [14] in a line: qHTS assay to identify small molecule phospholipidosis (PLD) inducers (AID 1259344; active = well fitted curve in the direction sought with a large enough effect; an effect the other way counts as inactive or inconclusive). Summed up: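 HepG2 cells on collagen I, attached 4 h at 37 C, were co-treated with compound and LipidTOX Red dye for 24 h at 37 C, then fixed with paraformaldehyde plus Hoechst 33342 and imaged by high-content microscopy for phospholipid accumulation.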
For assay [15], the target named is Estrogen receptor beta (Homo sapiens) (UniProt Q92731). The assay can be described thus: qHTS assay to identify small molecule agonists of the estrogen receptor beta (ER-beta) signaling pathway (AID 1259377; active = well fitted activation curve with a large enough effect in the signal ratio in the repeat runs, not every such curve was filed as active; the % refers to the signal ratio). Summed up:
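Measured by fluorescence intensity from a B/G FRET beta-lactamase substrate (2 h, room temperature) in ER-beta-UAS-bla HEK293T cells treated with DMSO-dissolved compounds for 16 hr at 37C and 5% CO2.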

The target is the same in assay [16]. The assay can be described thus: qHTS assay to identify small molecule antagonists of the estrogen receptor beta (ER-beta) signaling pathway (AID 1259378; active = well fitted inhibition curve with a large enough effect in the signal ratio in the repeat runs, not every such curve was filed as active; the % refers to the signal ratio). The method in brief: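 ER-beta-UAS-bla HEK293T (GripTite) cells in 2% charcoal-stripped FBS medium were preincubated 6 hr at 37C, dosed with compound, then stimulated with 1 nM E2 (final) for 16 hr; beta-lactamase reporter read by B/G FRET fluorescence after 2 hr substrate loading.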

The target in assay [17] is Estrogen receptor (Homo sapiens) (UniProt P03372). Description: qHTS assay to identify small molecule agonists of the estrogen receptor alpha (ER-alpha) signaling pathway in the presence of an antagonist (AID 1259383; calls by dose curve; also: top concentration of the series differs between compounds; nearly all actives have a fitted effect of over 15% in size). Summed up: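 VM7Luc4E2 cells (endogenous full-length ER-alpha, 4×ERE-luciferase) were precultured 5 days in phenol red-free medium with 10% charcoal-stripped FBS, given 10.0nM ICI-182,780 (final), then treated with compounds at 15 concentrations for 22hr at 37C; luminescence read with ONE-Glo.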

Assay [18] can be described thus: qHTS assay to identify small molecule agonists or antagonists of the thyroid stimulating hormone receptor (TSHR) signaling pathway - wild type cell line counter screen (AID 1259384; calls by dose curve). Summed up: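 Wild-type HEK293 cells were plated 18 h at 37 C/5% CO2, pin-dosed with compound plus Ro20-1724 medium, held 30 min at room temperature, then given cAMP-d2 and anti-cAMP-cryptate; fluorescence was read after 1 h. Fifteen concentrations, triplicate.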

Assay [19] concerns the target Androgen receptor (Homo sapiens) (UniProt P10275). Description: qHTS assay to identify small molecule antagonists of the androgen receptor (AR) signaling pathway using the MDA cell line in the presence of 0.5 nM R1881 (AID 1259243). Also: potency is read from the fitted curve at half-maximal effect; nearly all actives have a fitted effect of over 50% in size. The method in brief: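 MDA-kb2 human breast carcinoma cells carrying an MMTV-luciferase reporter (AR- and GR-responsive) were plated, rested 5 hr at 37C, dosed with compounds, then stimulated with 0.5 nM R1881 (final) for 16 hr; luminescence was read after ONE-Glo.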

The target is the same in assay [20]. The assay can be described thus: qHTS assay to identify small molecule agonists of the androgen receptor (AR) signaling pathway in the presence of an antagonist (AID 1259381; calls by dose curve; also: nearly all actives have a fitted effect of over 15% in size). The method in brief:
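MDA-kb2 human breast carcinoma cells carrying an MMTV-luciferase reporter (AR- and GR-responsive) were treated with compounds at 15 concentrations plus 3.0uM final nilutamide for 16hr at 37C without CO2; luminescence was read after ONE-Glo addition.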

Chain of Estrogen receptor beta (Homo sapiens) (Q92731 whole entry, looked up): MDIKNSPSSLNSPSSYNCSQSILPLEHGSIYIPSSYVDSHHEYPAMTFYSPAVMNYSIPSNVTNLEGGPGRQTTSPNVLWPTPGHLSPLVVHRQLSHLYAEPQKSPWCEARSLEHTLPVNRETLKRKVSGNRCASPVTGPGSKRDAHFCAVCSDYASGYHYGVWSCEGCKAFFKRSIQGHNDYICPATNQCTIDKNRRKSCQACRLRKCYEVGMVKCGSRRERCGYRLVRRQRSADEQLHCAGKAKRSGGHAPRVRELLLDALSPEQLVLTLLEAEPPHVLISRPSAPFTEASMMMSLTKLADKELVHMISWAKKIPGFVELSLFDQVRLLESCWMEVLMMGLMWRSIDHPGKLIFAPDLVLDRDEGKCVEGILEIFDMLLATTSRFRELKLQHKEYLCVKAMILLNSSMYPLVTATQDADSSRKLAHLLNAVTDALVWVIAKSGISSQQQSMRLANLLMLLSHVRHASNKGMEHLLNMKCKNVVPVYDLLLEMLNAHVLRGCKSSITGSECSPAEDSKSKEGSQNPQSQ
Chain of Androgen receptor (Homo sapiens) (P10275 whole entry, looked up): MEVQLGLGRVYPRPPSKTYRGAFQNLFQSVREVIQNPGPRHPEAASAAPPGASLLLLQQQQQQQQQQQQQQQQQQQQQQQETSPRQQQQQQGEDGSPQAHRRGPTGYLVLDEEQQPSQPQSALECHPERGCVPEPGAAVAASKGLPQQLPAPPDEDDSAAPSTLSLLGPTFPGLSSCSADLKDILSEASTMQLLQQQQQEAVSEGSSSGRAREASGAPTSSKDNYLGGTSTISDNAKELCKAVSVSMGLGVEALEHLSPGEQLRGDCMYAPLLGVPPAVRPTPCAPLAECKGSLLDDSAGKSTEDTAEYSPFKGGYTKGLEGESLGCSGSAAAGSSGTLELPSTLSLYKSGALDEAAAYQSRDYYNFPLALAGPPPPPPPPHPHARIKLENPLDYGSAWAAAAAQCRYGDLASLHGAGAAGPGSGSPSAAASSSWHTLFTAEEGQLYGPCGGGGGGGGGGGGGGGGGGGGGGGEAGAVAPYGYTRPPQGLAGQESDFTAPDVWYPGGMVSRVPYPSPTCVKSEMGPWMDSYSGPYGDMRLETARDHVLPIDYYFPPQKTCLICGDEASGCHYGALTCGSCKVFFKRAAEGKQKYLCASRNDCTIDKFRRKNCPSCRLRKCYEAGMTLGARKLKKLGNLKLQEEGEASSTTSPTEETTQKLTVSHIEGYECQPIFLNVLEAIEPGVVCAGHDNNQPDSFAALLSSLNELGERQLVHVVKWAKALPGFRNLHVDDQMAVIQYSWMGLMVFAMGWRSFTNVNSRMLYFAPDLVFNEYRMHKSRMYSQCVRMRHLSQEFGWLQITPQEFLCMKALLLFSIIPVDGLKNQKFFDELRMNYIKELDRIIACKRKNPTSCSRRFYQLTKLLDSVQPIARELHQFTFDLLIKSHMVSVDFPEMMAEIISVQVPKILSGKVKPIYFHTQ

With `CCCCCCC(CO)CCCC` (configuration not stated), the Potency result in assay [1], in assay [2], in assay [3], in assay [4], in [5] and in assay [6] was “inactive” each time. Moreover, the Potency entry in assay [7], in [8], in assay [9], in [10] and in assay [11] was “inactive” throughout.
For the compound `COc1cc(NC(C)CCCN)c2ncccc2c1` (configuration not stated), the Potency entry in assay [1], in [12], in assay [13], in assay [14], in assay [3] and in assay [4] was “inactive” each time. The Potency result in assay [5], in [6], in assay [7], in assay [8], in [15] and in assay [16] was “inactive” throughout. Moreover, the Potency entry in assay [9], in assay [10], in assay [11], in [17] and in assay [18] was “inactive” throughout.
As to `CN(C)CC/C=C1\c2ccccc2Sc2ccc(Cl)cc21`, the Potency entry in [2], in [13], in [4], in [7], in assay [20] and in [17] was “inactive” throughout. Also, the Potency result in assay [18] was “inactive”. Also, the Potency in assay [19] is 29.8 µM (active); in assay [5], 26.6 µM (active); in [9] it was 29.8 µM (active); in [10] it was 23.7 µM (active); in [11] it was 18.8 µM (active).
For the compound `O=C1[C@@H]2[C@H]3CC[C@H](C3)[C@@H]2C(=O)N1CCCCN1CCN(c2ncccn2)CC1`, the Potency entry in assay [2], in assay [12], in assay [13], in assay [14], in [3] and in [4] was “inactive” each time. Also, the Potency entry in assay [5], in [6], in assay [7], in [8], in assay [9] and in [10] was “inactive” each time. Also, the Potency entry in assay [11], in assay [17] and in [18] was “inactive” each time.
Turning to `Cc1cc(CCC(=O)OCCOCCOCCOC(=O)CCc2cc(C)c(O)c(C(C)(C)C)c2)cc(C(C)(C)C)c1O`, the Potency result in assay [1], in [2], in [3], in assay [4], in assay [6] and in assay [7] was “inactive” each time. In addition, the Potency entry in [8], in assay [16], in [9], in [10] and in assay [11] was “inactive” throughout.
Consider `O=C(NS(=O)(=O)/C=C/c1ccccc1)c1ccc(F)cc1Cl`, for which the Potency result in assay [1], in assay [2], in assay [13], in [3], in assay [4] and in assay [6] was “inactive” in each case. For the same compound, the Potency result in assay [7], in assay [8], in assay [15], in assay [9], in assay [10] and in [11] was “inactive” each time. In [17], the Potency entry is “inactive”.
Take `O=C1OC[C@H](Cc2cccc(O)c2)[C@H]1Cc1cccc(O)c1`: the Potency result in assay [1], in assay [2], in assay [3], in [4], in assay [5] and in assay [6] was “inactive” in each case. Also, the Potency result in [7], in [8], in assay [9], in assay [10], in assay [11] and in [18] was “inactive” in each case.
With `c1ccc(CCCc2ccncc2)cc1`, the Potency result in [2], in [12], in assay [13], in assay [4], in assay [5] and in assay [6] was “inactive” in each case. The Potency entry in assay [7], in [8], in [9], in assay [10], in assay [11] and in [17] was “inactive” throughout. The Potency in [3] was 27.3 µM (active).
On to `CC[C@H]1OC(=O)[C@H](C)[C@@H](O[C@H]2C[C@@](C)(OC)[C@@H](O)[C@H](C)O2)[C@H](C)[C@@H](O[C@@H]2O[C@H](C)C[C@H](N(C)C)[C@H]2O)[C@](C)(O)C[C@@H](C)C(=O)[C@H](C)[C@@H](O)[C@]1(C)O`, for which the Potency result in assay [1], in assay [12], in [14], in [3], in assay [4] and in assay [6] was “inactive” throughout. Further, the Potency result in assay [7], in assay [8], in [16], in assay [9], in assay [10] and in assay [11] was “inactive” throughout. Also, the Potency entry in [18] is “inactive”.
